Screening results from PubChem BioAssay.
A selection: hits, their analogues and other compounds. The true share with any hit is near 2.8%.
Platelet DG rel: platelet dense granule release activity; AID 1663; inhibition, %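 (compounds screened at 7.5 µM in platelet-rich plasma)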; human platelet-rich plasma, SFLLRN dense granule ATP release, luminescence; hit rate 0.22% among 300,000;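 active = mean replicate score, as percent of positive control, at or above 50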
AHR activator: activates the human aryl hydrocarbon receptor | activation, % at 5 µM | AHR-responsive luciferase reporter cells, luminescence | AID 2796 | P35869 | hit rate 2.5% among 320,000; in the data active = activation above about 47%
pCIP destab: compounds decreasing mouse p/CIP protein stability; Q05BA5; F442A p/CIP-EGFP cells, EGFP fluorescence, 16 h; decrease of EGFP signal, % at 10 µM; hit rate 0.01% among 290,000; AID 1984;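 active = EGFP signal decrease of at least 30% at 10 µM or well 3 SD below plate mean, unless failing retest; inactive = the rest, including hits failing retest or dose response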
PolyA inh: inhibitors of polyadenylation in S. cerevisiae; S. cerevisiae SKY197-pL101 polyadenylation reporter, beta-gal luminescence; efflux-impaired pdr1/pdr3 knockout yeast; score 100 = 6 SD above DMSO; activity score, % at 12 µM; hit rate 0.02% among 300,000;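 active = lowest replicate activity score at least 50, where 100 means six control SD above control mean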;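 also: yeast exposed to compound for 9 h at 30 °C; higher score means more reporter readthrough which indicates perturbed polyadenylation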
HIF activator: HIF pathway transcriptional activation; hit rate 0.32% among 300,000; activation, % at 7.5 µM (by protocol); U2OS HRE-luciferase reporter, luminescence; normalized: DMSO 0%, desferrioxamine 100%;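 active = mean activation of at least 10% of the iron chelator positive control signal, with at least half of replicates also reaching 10%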
Numbers stand for hits; – = inactive; · = no result shown.

SMILES	Platelet DG rel	AHR activator	pCIP destab	PolyA inh	HIF activator
COc1cc(-c2cc(=O)c3ccccc3o2)ccc1O	–	77.4	–	–	–
O=C(c1ccco1)N1CCN(c2ncnc3c(-c4ccccc4)nsc23)CC1	–	66.3	–	–	–
COc1cc(OC)cc(C(=O)Nc2cccc3ccccc23)c1	–	–	–	–	–
COc1cc2c(cc1NC(=O)c1ccncc1)oc1ccccc12	–	63.5	–	–	–
CCOC(=O)c1c(C)[nH]c(C(=O)N/N=C/c2ccc(Br)cc2)c1C	–	66.9	–	–	–
CCN(CC)S(=O)(=O)c1ccc(N2CCc3cc(OC)c(OC)cc3C2)nc1	–	–	–	–	–
O=C(CS(=O)(=O)c1ccc2ccccc2c1)N1CCCCCC1	–	–	–	–	–
O=C1OCc2cc(NC(=O)C34CC5CC(CC(C5)C3)C4)ccc21	–	–	–	–	828
Cc1ccc(Nc2cc(C)nn2-c2nc(C)cc(C)n2)cc1	–	–	–	–	–
Cc1cc(=O)[nH]c(SCC(=O)c2ccc(F)c(C)c2)n1	–	–	–	–	–
Fc1cccc(F)c1/C=N/NC(=S)Nc1cccnc1	–	–	–	–	–
O=C(c1ccc(Cl)cc1Cl)N1CCC(C(=O)N2CCOCC2)CC1	–	–	–	–	–
O=C(NCCCN1CCCC1=O)c1ccc(S(=O)(=O)Nc2cccc(C(F)(F)F)c2)cc1	–	–	·	–	–
O=[N+]([O-])/C(C(Cl)=C(Cl)Cl)=C(/Sc1ccccc1)N1CCCCC1	–	–	–	–	–
CCCCn1nnnc1SCC(=O)Nc1ccc(F)cc1	–	–	–	–	–
COc1ccc(-c2cc(C(=O)N/N=C/c3ccc4c(c3)OCO4)c3ccccc3n2)c(OC)c1	–	49	–	–	–
CCN1CCN(S(=O)(=O)c2c[nH]c(C(=O)OC)c2)CC1	–	–	–	–	–
O=C(Nc1nc2ccccc2s1)c1ccc(F)cc1	–	–	–	–	–
CCc1cccc(N=c2c([N+](=O)[O-])nn(-c3ccc(Cl)cc3)n2O)c1	–	–	–	–	–
O=S1(=O)NC2c3ccccc3CC2O1 (centres undefined)	–	–	–	–	–
Cc1c(CN(C)Cc2cn(C)nc2-c2ccccc2F)[nH]c2ccccc12	–	48	–	–	·
CC(C)CN(CCNC(=O)c1cn(C)c2ccc(S(=O)(=O)N3CCCC3)cc2c1=O)CC(C)C	–	–	–	–	184
CCn1c(=N)n(CC(=O)c2ccc(Cl)c(Cl)c2)c2ccccc21	–	65	–	–	–
CCN(CC)C(=O)c1nc[nH]c1C(=O)N1CCc2ccccc2C1	·	–	·	·	·
Cc1ccc2c(c1)c(C)c(C)n2CC(O)Cn1nc(C)cc1C (centres undefined)	–	61	–	–	–
SMILES	Platelet DG rel	AHR activator	pCIP destab	PolyA inh	HIF activator
O=C(Nc1ccccc1)N(O)c1ccc(Cl)cc1	–	59.7	–	–	–
COc1ccc(-c2cn3c(C)c(C(=O)NC(C)(C)C)sc3n2)cc1	–	54.9	–	–	–
O=C(c1ccccc1)c1ncc(C(F)(F)F)cc1Cl	–	–	–	–	–
CCOC(=O)Nc1nnc(/C=C/c2ccc(OC)cc2)s1	–	74	–	–	–
COc1ccc(/C=N/NC(=O)c2ccccc2O)cc1CSc1ccccn1	–	–	–	–	197
Cc1cc(C)cc(NC(=O)CSc2ccc(-c3ccccn3)nn2)c1	–	–	–	–	10
Cn1c(N/N=C/c2cc3ccccc3nc2Cl)nc2ccccc21	60	–	–	–	22
O=C(OCc1nnc(-c2ccccc2)o1)C1CCN(S(=O)(=O)c2cccs2)CC1	·	–	–	–	–
COc1ccccc1Cn1c(/C=C/c2ccccc2)nc2ccccc21	–	63.9	–	–	–
N#CCOc1ccccc1/C=C/c1nc2ccccc2c(=O)[nH]1	–	62	–	–	–
Cc1ccc([C@@H]2CC=C(C(=O)O)[C@H](c3cccc(F)c3)N2S(=O)(=O)c2ccccc2C)cc1	·	–	·	·	·
O=C(N/C(=C\c1ccco1)C(=O)N1CCOCC1)c1ccccc1Cl	–	–	–	–	–
O=C(COc1ccc(S(=O)(=O)N2CCCC2)cc1)NCc1ccccn1	–	–	–	–	–
Cc1c(C(=O)N2CCCC2)sc(NC(=O)c2ccc(Cl)cc2)c1C#N	58	–	–	–	–
CN(Cc1cnn(Cc2ccccc2)c1)C(=O)c1cccc(S(=O)(=O)N2CCOCC2)c1	·	–	·	·	·
O=C(Nc1ccc(-c2csc(Nc3ccccc3)n2)cc1)c1ccccc1	–	–	–	–	–
CCC(C)NC(=O)C1CCC(CNS(=O)(=O)c2ccccc2)CC1 (centres undefined)	–	–	–	–	–
Cc1nn2c(N)c(-c3ccccc3)cnc2c1-c1ccc(Cl)cc1	–	64	–	–	–
Oc1c(Br)cc(Br)c(/C=N/n2c(-c3ccccc3)n[nH]c2=S)c1Br	–	–	–	–	–
Cc1ccc(NC(=O)CCC(=O)NNC(=O)COc2ccc([N+](=O)[O-])cc2)cc1C	–	53	–	–	–
O=C(NCc1ccccc1Cl)c1cccc(NC(=O)c2ccccc2)c1	–	–	–	–	–
CCCCn1c(N)c(N(CCOC)C(=O)c2cc(Cl)nc3ccccc23)c(=O)[nH]c1=O	–	–	·	–	–
O=C(Nc1nc2ccccc2[nH]1)c1cccc(Br)c1	–	57	–	–	–
O=c1nc2c(O)cccn2c2c1c(=O)[nH]c1ccccc12	–	·	–	–	–
O=C(Nc1nccs1)c1cc(-c2ccncc2)nc2ccccc12	–	56	–	–	–
SMILES	Platelet DG rel	AHR activator	pCIP destab	PolyA inh	HIF activator
Cn1c(C(C#N)/C(=N\S(=O)(=O)c2cccs2)c2ccccc2)nc2ccccc21 (centres undefined)	–	79	–	–	–
N#Cc1nc(COc2cccc(Cl)c2)oc1NCc1ccco1	–	63	–	–	–
CCCc1nnc(NC(=O)OCC)s1	–	74	–	–	–
Cc1ccc(/C=C/c2ccc3cccc(O)c3n2)s1	–	–	–	–	–
CCCCN(Cc1nc2ccccc2c(=O)[nH]1)C(=O)CN1C(=O)NC2(CCCCC2)C1=O	·	–	·	·	·
Cc1ccc(F)cc1NCC(=O)Nc1ccc(Br)cc1	–	72	–	–	–
Cc1cc(=O)nc2c3ccccc3n(CC(=O)NCCC3=CCCCC3)n12	–	–	–	–	–
O=C(O)c1ccc(CSc2nc3ccc(NC(=O)c4ccccc4C(=O)O)cc3s2)cc1	–	–	–	–	–
Cc1ccccc1Cn1c(-c2ccc(=O)[nH]c2)nc2ccccc21	–	–	–	–	–
O=C1/C(=C\c2cccs2)Sc2ccc3ccccc3c21	–	62	–	·	–
O=C1C(C=NCCCn2ccnc2)=C(O)c2ccccc21	–	48	·	–	–
Cc1noc(C)c1COc1ccc(C(=O)OCc2nnc(-c3ccc(Cl)cc3)o2)cc1	–	–	–	–	–
O=C(CSc1nnnn1Cc1ccccc1)Nc1ccc2c(c1)OCCO2	–	–	–	–	–
O=C(Nc1ccccc1)C1CCCN(C(=O)c2ccc(Cl)cc2)C1 (centres undefined)	–	–	–	–	–
